Measured values reported in PubChem BioAssay (NCI).
Compounds without any hit were thinned out: in the full panel of roughly 83,000, 20% have a hit.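 Percent growth is the endpoint: 0 to 100 indicates growth inhibition (40 means 60% inhibition), 0 means no net growth, and negative values indicate cell death.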 Calls of active or inactive are those of the source. How the source made its calls: active means growth percent below 10; inactive means the rest.

Tests used:
Experiment in all cases: NCI-60 one-dose screen, 48 h (100 = growth as untreated, 0 = no growth, -100 = all killed)
Conditions in all cases: 10 µM unless noted
[1] = test system: SR leukemia
[2] = test system: RPMI-8226 leukemia
[3] = test system: OVCAR-8 ovarian
[4] = test system: OVCAR-5 ovarian
[5] = test system: OVCAR-4 ovarian
[6] = test system: SK-OV-3 ovarian
[7] = test system: IGROV1 ovarian
[8] = test system: OVCAR-3 ovarian
[9] = test system: HS 578T breast
[10] = test system: NCI/ADR-RES ovarian

| SMILES | growth [1] | growth [2] | growth [3] | growth [4] | growth [5] | growth [6] | growth [7] | growth [8] | growth [9] | growth [10] |
| --- | --- | --- | --- | --- | --- | --- | --- | --- | --- | --- |
| NC(=O)c1cccc(-c2ccccc2N2CCCCC2)c1 | 66.4% (inactive) | 74.2% (inactive) | 99.7% (inactive) | 95.1% (inactive) | 89.9% (inactive) | 94.9% (inactive) | 92.4% (inactive) | 106% (inactive) | 101% (inactive) | 102% (inactive) |
| CCC1(CC)NC(=O)c2c(c3ccc(Cl)c(Cl)c3n2C)C1C#N (stereo not given) | 5.94% (active) | 88.6% (inactive) | 93.6% (inactive) | 81.4% (inactive) | 91.8% (inactive) | 91.7% (inactive) | 74.6% (inactive) | 94.6% (inactive) | 97.1% (inactive) | 91.5% (inactive) |
| CC(=O)c1c[nH]c2ccc(-c3ccnc(Nc4ccc(NC(=O)c5cccc(F)c5)c(CN5CCOCC5)c4)n3)cc12 | 4.05% (active) | -25.9% (active) | 8.7% (active) | -4.49% (active) | -18.9% (active) | 17.8% (inactive) | 1.06% (active) | -8.81% (active) | -20.1% (active) | 1.76% (active) |
| CNC(=O)NCC1OC(n2cnc3c(NC(=O)Nc4ccccc4)ncnc32)C(O[Si](C)(C)C(C)(C)C)C1O[Si](C)(C)C(C)(C)C (stereo not given) | -22.1% (active) | 20.2% (inactive) | 32.9% (inactive) | 69.2% (inactive) | 29.6% (inactive) | 77.5% (inactive) | 52.5% (inactive) | -28.7% (active) | 61% (inactive) | 31% (inactive) |
| O=c1[nH]nc(-c2ccc(Br)cc2)cc1Cc1ccc(O)cc1 | -29.1% (active) | 53.8% (inactive) | 92.7% (inactive) | 106% (inactive) | 97.6% (inactive) | 92.9% (inactive) | 82.4% (inactive) | 92.4% (inactive) | 64.1% (inactive) | 71% (inactive) |
| COc1cccc(CCC(=O)c2cc3c(N)c(C(=O)Nc4ccccc4)sc3nc2C)c1 | 16.2% (inactive) | 43.8% (inactive) | 60.2% (inactive) | 48.6% (inactive) | 53.9% (inactive) | 56.8% (inactive) | 34% (inactive) | 18% (inactive) | 21.5% (inactive) | 12.2% (inactive) |
| Cc1nn(-c2ccccc2)c(N2CCOCC2)c1/C=N/N=c1\sc2ccccc2n1C | 36.7% (inactive) | 52.9% (inactive) | 93.9% (inactive) | 82% (inactive) | 98.6% (inactive) | 76.9% (inactive) | 89.5% (inactive) | 104% (inactive) | 91.2% (inactive) | 94.9% (inactive) |
| Fc1ccc(C2CC(c3cccc(Nc4ccncc4)c3)=NN2c2ccc(Cl)cc2)cc1 (stereo not given) | 4.4% (active) | 28% (inactive) | 22.6% (inactive) | 88.8% (inactive) | 60.7% (inactive) | 80.9% (inactive) | 44.3% (inactive) | 67.8% (inactive) | 79.9% (inactive) | 66.8% (inactive) |
| COc1ccc(/C=C/C(=O)c2ccc(Nc3ncnc4ccccc34)cc2)cc1OC | 16.7% (inactive) | -11.4% (active) | 65% (inactive) | 103% (inactive) | 85.5% (inactive) | 102% (inactive) | 76.3% (inactive) | 74.9% (inactive) | 110% (inactive) | 78.1% (inactive) |
| COc1ccccc1N1CCN(C(=O)c2ccc3nc(NC(=O)c4ccc(NCCc5ccccc5)c([N+](=O)[O-])c4)sc3c2)CC1 | 3.74% (active) | 92.3% (inactive) | 81.6% (inactive) | 93.6% (inactive) | 2.92% (active) | 92.4% (inactive) | 91.8% (inactive) | 70.3% (inactive) | 48.5% (inactive) | 89.6% (inactive) |
| CC1CCN(C(=O)OCc2nc3nc(Cl)nc(N4CCOCC4)c3[nH]2)CC1 | -28.6% (active) | -29.7% (active) | -29% (active) | -38.2% (active) | -54.1% (active) | 62.8% (inactive) | -68% (active) | -92.8% (active) | -13.5% (active) | -18.6% (active) |
| CS(=O)(=O)c1ccc(-c2cc(-c3nnc(SCC(=O)Nc4ccc(C(=O)/C=C/c5ccc(Cl)cc5)cc4)n3-c3ccccc3)c3ccccc3n2)cc1 | 94.1% (inactive) | 74.2% (inactive) | 86.1% (inactive) | 95.1% (inactive) | 102% (inactive) | 110% (inactive) | 91.9% (inactive) | 102% (inactive) | 89.5% (inactive) | 94.6% (inactive) |
| COc1ccc(/C=C/c2n[nH]c3ccc(N4CCOC4=O)cc23)cc1 | 2.85% (active) | -14.9% (active) | 19.3% (inactive) | 14.1% (inactive) | 40% (inactive) | 25.2% (inactive) | 8.62% (active) | 4.56% (active) | 2.93% (active) | 15.6% (inactive) |
| CC(C)Cc1ccc(C(C)C(=O)NCc2ccc(Cn3c(=O)sn(-c4ccc(Cl)cc4)c3=O)cc2)cc1 (stereo not given) | 72.2% (inactive) | 83.9% (inactive) | 79.5% (inactive) | 89.3% (inactive) | 47.4% (inactive) | 92% (inactive) | 92.2% (inactive) | 91.5% (inactive) | 71.8% (inactive) | 90.3% (inactive) |
| O=S(=O)(NCCCNc1nccc(-c2c(-c3cccc(O)c3)nc3occn23)n1)c1ccc(F)cc1 | 76.6% (inactive) | 77% (inactive) | 79% (inactive) | 128% (inactive) | 110% (inactive) | 71.1% (inactive) | 76.2% (inactive) | 96.8% (inactive) | 82.3% (inactive) | 105% (inactive) |
| CS(=O)(=O)Nc1cc(-c2ccc3ncnc(Nc4ccc5[nH]ncc5c4)c3c2)cnc1Cl | 63.2% (inactive) | 102% (inactive) | 86% (inactive) | 59.8% (inactive) | 84.7% (inactive) | 76% (inactive) | 42.5% (inactive) | 59.2% (inactive) | 21.7% (inactive) | 91.2% (inactive) |
| COc1ccc(-c2nc(SC(C)C)nc(NNC(N)=O)c2C#N)cc1 | 25.8% (inactive) | 93.9% (inactive) | 96.9% (inactive) | 85.6% (inactive) | 94.6% (inactive) | 83.8% (inactive) | 72.4% (inactive) | 81% (inactive) | 78.9% (inactive) | 70.7% (inactive) |
| COc1cc2nc(Cc3ccc(C)cc3)[nH]c(=O)c2cc1OC | 100% (inactive) | 88.2% (inactive) | 104% (inactive) | 102% (inactive) | 108% (inactive) | 113% (inactive) | 109% (inactive) | 109% (inactive) | 100% (inactive) | 102% (inactive) |
| S=c1[nH]cccc1-c1nnc2n1Nc1nc3ccccc3cc1CS2 | 95.7% (inactive) | 99.2% (inactive) | 98% (inactive) | 96% (inactive) | 101% (inactive) | 82.1% (inactive) | 90.7% (inactive) | 105% (inactive) | 96.4% (inactive) | 98.2% (inactive) |
| FC(F)(F)c1cccc(Nc2ccccc2)c1 | 88.2% (inactive) | 104% (inactive) | 101% (inactive) | 95.4% (inactive) | 108% (inactive) | 119% (inactive) | 102% (inactive) | 118% (inactive) | 105% (inactive) | 96.2% (inactive) |
| Fc1cc(C2=NNC(c3ccc[nH]3)C2)ccc1-n1ccc(C(F)(F)F)n1 (stereo not given) | 77.9% (inactive) | 0.914% (active) | 89% (inactive) | 96.7% (inactive) | 93.6% (inactive) | 112% (inactive) | 90% (inactive) | 85.6% (inactive) | 103% (inactive) | 90.6% (inactive) |
| O=C(Nc1ccc(Nc2ncccn2)cc1)NC1C=c2ccccc2=CC1 (stereo not given) | 98.1% (inactive) | 100% (inactive) | 98.1% (inactive) | 108% (inactive) | 111% (inactive) | 106% (inactive) | 106% (inactive) | 107% (inactive) | 100% (inactive) | 106% (inactive) |
| O=C(Nc1ccc2cc3ccc(NC(=O)NC4CCCCC4)cc3nc2c1)NC1CCCCC1 | -0.865% (active) | 85.6% (inactive) | 93.4% (inactive) | 103% (inactive) | 92.8% (inactive) | 95.4% (inactive) | 99.9% (inactive) | 98.2% (inactive) | 36.4% (inactive) | 106% (inactive) |
| CC(Oc1ccc(C(=O)NS(=O)(=O)C(C)(C)C)cc1C(F)(F)F)c1ccc(Oc2ccccc2)cn1 (stereo not given) | 25.9% (inactive) | 94.8% (inactive) | 75.2% (inactive) | 101% (inactive) | 93.1% (inactive) | 104% (inactive) | 64.8% (inactive) | 8.07% (active) | 60.4% (inactive) | 83% (inactive) |
| Clc1cc(Cl)cc(N2N=C(c3cccc(Nc4ccncc4)c3)CC2c2ccccc2)c1 (stereo not given) | 5.16% (active) | 28.5% (inactive) | 2.42% (active) | 80.4% (inactive) | 55.7% (inactive) | 84.7% (inactive) | 39.5% (inactive) | 67.4% (inactive) | 80.2% (inactive) | 72.1% (inactive) |
